# Compound activity: PubChem BioAssay, National Center for Advancing Translational Sciences (NCATS)
# GLP-1R agonist: qHTS of GLP-1 Receptor Agonists. Glucagon-like peptide 1 receptor (Homo sapiens), P43220. HEK293 GLP-1R CRE-luciferase, luminescence, 4-6 h; cells express a hypersensitive GLP-1R form. Potency, µM (highest dose often 45.6 µM), without a hit: top-dose activation, actives largely listed as activators. actives 0.007% (n = 380,000); further: % of control where 0% means no effect
# Target sequence (P43220 whole entry, looked up): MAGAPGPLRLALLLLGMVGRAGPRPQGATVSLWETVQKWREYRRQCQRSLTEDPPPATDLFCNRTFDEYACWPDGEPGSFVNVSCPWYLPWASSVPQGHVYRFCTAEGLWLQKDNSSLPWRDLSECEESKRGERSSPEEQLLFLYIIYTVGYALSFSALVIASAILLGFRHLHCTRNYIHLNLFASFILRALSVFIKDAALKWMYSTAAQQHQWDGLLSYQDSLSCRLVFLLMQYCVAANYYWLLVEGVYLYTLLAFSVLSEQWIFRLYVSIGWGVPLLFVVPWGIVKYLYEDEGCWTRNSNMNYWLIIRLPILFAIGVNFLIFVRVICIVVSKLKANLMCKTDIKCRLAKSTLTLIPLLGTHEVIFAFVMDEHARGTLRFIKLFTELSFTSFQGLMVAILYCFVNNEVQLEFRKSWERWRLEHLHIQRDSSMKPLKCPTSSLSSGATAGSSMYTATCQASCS
# ATXN2 expr inh: Primary qHTS for Inhibitors of ATXN expression; HEK-293 ATXN2-luciferase reporter, luminescence, 24 h; Potency, µM (series often up to 57 µM), for inactives: top-dose activity change, negative = inhibition, actives largely listed as inhibitors; actives 0.72% (n = 360,000); further: on the % scale 0 is the no-effect control and ±100 the full control effect; nearly all actives have a fitted effect of over 55% in size
#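 ATXN2-luciferase reporter cells (luciferase flanked by upstream and downstream ATXN2 gene portions) were treated 24 h at 37 °C with compounds at up to 57 uM. SteadyGlo luminescence gave expression; GF-AFC fluorescence gave viability.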
# S2 tox: Viability Counterscreen for Primary qHTS for Inhibitors of ATXN expression. actives 0.49% (n = 400,000). S2 cells (HEK-293 line with an ATXN2-luciferase reporter) viability, CellTiter-Fluor protease fluorescence, 24 h. AID 651635, 2014. Potency, µM (series often up to 56.7 µM), actives largely listed as cytotoxic; further: nearly all actives have a fitted effect of over 40% in size
# TGFb SMAD3 inh: qHTS for Inhibitors of TGF-b. Potency, µM (doses to about 46.1 µM), without a hit: top-dose activity, negative = inhibition, usual class: inhibitors. actives 1.2% (n = 410,000). HepG2 CAGA-GFP TGF-b/SMAD3 reporter, GFP fluorescence, 18 h; TGF-beta stimulated, 500 pg/mL final; further: on the % scale 0 is the no-effect control and ±100 the full control effect; nearly all actives have a fitted effect of over 65% in size
#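 Inhibition of TGF-beta-driven CAGA-GFP reporter expression in HEPG2 cells is measured by cellular GFP fluorescence after 18 h stimulation with 500 pg/mL recombinant TGF-beta in 1% FBS medium at 37 degrees C.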
# HepG2 tox: qHTS for Inhibitors of TGF-b: Cytotox Counterscreen. Potency, µM (doses to about 46.1 µM), for inactives: top-dose activity change, negative = cytotoxicity, actives largely listed as cytotoxic. AID 588856, 2011. actives 0.76% (n = 410,000). HepG2 CAGA-GFP viability, ATP luminescence, 18 h
#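 CellTiter-Glo luminescence gave cytotoxicity after 18 hours at 37 degrees C. The cells were HepG2 CAGA-GFP in 1% FBS DMEM, stimulated with 500 pg/mL TGF-beta after compound addition. %Activity was normalised to no-cell wells (complete cell-killing) and DMSO (no toxicity), and curves were fitted and classified.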
# GLP-1R inv ag: qHTS of GLP-1 Receptor Inverse Agonists (Inhibition Mode) | Potency, µM (highest dose often 38.3 µM), for the others: at the highest dose activity change, negative = inhibition, actives largely listed as inhibitors | AID 624417, 2012 | HEK293 GLP-1R CRE-luciferase, luminescence, 24 h; GLP-1R form is constitutively active | Glucagon-like peptide 1 receptor (Homo sapiens), P43220 | actives 1.6% (n = 410,000); further: on the % scale 0 is the no-effect control and ±100 the full control effect; nearly all actives have a fitted effect of over 55% in size
#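 Using stably transfected HEK293 (constitutively active GLP-1R, cAMP-luciferase reporter), compounds were incubated 24 hr and luciferase measured by luminescence.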
# The depositor's hits bear a star; i = inactive; ? = inconclusive; · = no result shown; [ ] = another dose, or the depositor's remark. Compounds with a hit are over-represented: about 3.7% of the library has one in this group of screens. The call rests on the fitted dose curve; in most records, active means well fitted curve in the direction sought with a large enough effect; inconclusive means small, poorly fitted or top-dose-only effect, or another doubt; inactive means no such curve, though single readings can be large; an effect the other way counts as inactive or inconclusive. Potency means the concentration at half of the fitted maximal effect.
SMILES,GLP-1R agonist,ATXN2 expr inh,S2 tox,TGFb SMAD3 inh,HepG2 tox,GLP-1R inv ag
Cc1ccc(C(=O)Nc2cnn(-c3ccc(C(=O)NCc4nc(-c5ccccc5)n[nH]4)cc3)c2)c(C)c1,·,·,i,·,·,·
Clc1ccc(C(Cn2ccnc2)OCc2ccc(Sc3ccccc3)cc2)c(Cl)c1 (stereo not drawn),·,?,i,·,·,·
COc1ccc(NC(=O)CN(C)CC(=O)Nc2cccc(F)c2)cc1Cl,22%,·,i,-7%,-17%,10µM*
CCCc1ccc(OC(C)c2nc(-c3ccc(-n4cccc4)cc3)no2)cc1 (stereo not drawn),·,-6%,i,?,-40%,-11%
CN1CCC(NCCC(c2ccc(F)cc2)c2ccc(Cl)cc2)CC1 (stereo not drawn),-6%,25µM*,·,?,16µM*,?
NC(=S)NN=C(c1ccc(Br)cc1)C1CC1,-9%,-4%,?,?,-74%,4µM*
OC[C@H]1O[C@H](OC/C=C/c2ccccc2)[C@H](O)[C@@H](O)[C@@H]1O,-6%,·,·,·,·,·
CC(C)(C)S(=O)N1Cc2cc(C(=O)NCc3ccc4c(c3)OCO4)nc(-c3cccc(-c4cc5ccccc5o4)c3)c2[C@@H]1CCO (stereo partly drawn),-7%,22µM*,·,?,-65%,-3%
C/C(=N\NC(=O)c1ccc(CN(C)S(=O)(=O)c2ccc(C)cc2)cc1)c1ccc(OC(F)F)cc1,-11%,?,?,?,1%,-1%
O=C(COCC(=O)Nc1cccc(C(F)(F)F)c1)Nc1cccc(C(F)(F)F)c1,0%,-14%,i,-20%,22µM*,?
Cc1cc(/C=N/n2c(COc3ccccc3)nc3ccccc3c2=O)c(O)c([N+](=O)[O-])c1,-7%,?,?,16µM*,-19%,?
CC(C)C(NS(=O)(=O)c1c(Cl)cccc1Cl)C(=O)OCC(=O)c1c[nH]c2ccccc12 (stereo not drawn),-28%,7%,i,?,-27%,?
COc1ccccc1CNS(=O)(=O)c1ccc2[nH]c3c(c2c1)CCCCC3,·,0%,?,11µM*,-57%,?
Nc1c(Cl)ncnc1N/N=C/c1ccc2ccccc2n1,17%,7.9µM*,10µM*,4.5µM*,-20%,?
COc1ccc(Cn2c(NCC(C)C)nc3c2c(=O)n(C)c(=O)n3C)cc1,2%,8%,i,3%,-20%,-12%
O=C(c1ccccc1)c1sc(N2CCOCC2)nc1-c1ccccc1,?,-2%,i,4%,-25%,?
COc1ccc(NC(=O)c2ccc3oc(=O)c(S(=O)(=O)c4ccc(F)cc4)cc3c2)cc1OC,·,-25%,?,11µM*,-73%,3%
COc1cccc(C(=O)C(C#N)=C(SC)SC)c1,-6%,·,·,?,10µM*,-7%
COc1ccc(-c2nc(-c3ccccn3)ncc2S(C)(=O)=O)cc1,5%,9%[11.3 µM],i,-8%,15%,23%
CC1(C)Cc2c(c(N3CCOCC3)nc3snc(Br)c23)CO1,4%,-3%,i,-4%,-8%,41%
CCCCOC(=O)NC1CCc2cc(OC)c(OC)c(OC)c2-c2ccc(SC)c(=O)cc21 (stereo not drawn),20%,1%,0.038µM*,-80%,0%,-57%
CCOC(=O)C(CC)(CC)C(=O)/C=C/c1cccc(Br)c1,-31%,?,?,14µM*,-116%,-9%
COc1ccc(C(CCNCc2ccc(N(C)C)cc2)C(C)C)cc1 (stereo not drawn),10%,·,?,?,10µM*,?
CO[C@H]1C[C@@H]2CC[C@@H](C)[C@@](O)(O2)C(=O)C(=O)N2CCCC[C@@H]2C(=O)O[C@H]([C@H](C)C[C@@H]2CC[C@H](OP(C)(C)=O)[C@H](OC)C2)CC(=O)[C@H](C)C=C(C)[C@@H](O)[C@@H](OC)C(=O)[C@H](C)C[C@H](C)C=CC=CC=C1C,·,4%,·,·,·,·
O=C(C1CC1)N1CCc2cc(Br)cc(S(=O)(=O)Nc3ccc(F)c(F)c3)c21,-6%,?,?,?,-63%,22µM*
SMILES,GLP-1R agonist,ATXN2 expr inh,S2 tox,TGFb SMAD3 inh,HepG2 tox,GLP-1R inv ag
CCS(=O)(=O)c1cccc(C(=O)N2CCN(c3nc4c(C)ccc(Cl)c4s3)CC2)c1,·,·,·,?,-42%,?
O=S(=O)(c1ccccc1)n1nc(-c2ccco2)nc1NCc1ccccc1,·,21%,i,-24%,-90%,7%
Cc1cccc(Cn2cccc2CNS(=O)(=O)c2ccc(Br)cc2)c1,·,?,?,16µM*,-107%,?
Cc1ccccc1NS(=O)(=O)c1ccc(C(=O)NCC(c2ccco2)N2CCCCC2)cc1 (stereo not drawn),-9%,-21%,i,0%,-22%,10µM*
CC(C)Oc1ccc(F)cc1-c1cc(C(=O)NCc2ccc(C(F)(F)F)cc2)[nH]n1,-4%,-18%,?,?,-35%,-17%
CCOC(=O)c1ccc(N2C(=O)c3n[nH]c(-c4ccco4)c3C2c2ccc(O)c(OC)c2)cc1 (stereo not drawn),8%,?,?,10µM*,-69%,1%
Cc1cc(C(=O)NCC2CCC3(CCN(Cc4ccc(-c5ccccc5)cc4)CC3)O2)n(C)n1 (stereo not drawn),·,·,i,·,·,·
CC(NCc1cc(Br)ccc1OCC(=O)NCc1ccccc1)c1ccccc1 (stereo not drawn),14%,-27%,?,13µM*,-89%,?
NC(N)=NS(=O)(=O)c1ccc(N/C=C/C(=O)c2ccc(Cl)c(Cl)c2)cc1,9%,-31%,i,-20%,-16%,56%
O=C(C[n+]1ccccc1)N/N=C/c1cc(Br)cc(Br)c1O,-1%,-31%,·,-26%,3%,?
N=C(N)SCc1cn(-c2ccccc2)nc1-c1ccc(Br)cc1,-7%,?,?,?,11µM*,?
CCCCCCCCCC[n+]1ccc(/C=C/c2c[nH]c3ccccc23)c2ccccc21,·,·,·,7.1µM*,13µM*,·
COc1ccc(CNC(=O)CCc2nc3cccnc3n2Cc2ccccc2)cc1,·,-5%,i,5%,1%,-1%
COc1cc(C(=O)OC(COCCC(C)C)CN2CCOCC2)cc(OC)c1OC (stereo not drawn),-1%,1%,i,·,·,·
COc1ccc(C(=O)C=CNNC(=O)c2ccc(Cl)cc2)cc1,-1%,?,?,13µM*,-31%,?
Cc1cc(=O)n2nc(N3CCCC(C(=O)NCCc4ccccc4)C3)sc2n1 (stereo not drawn),0%,-7%,i,2%,-13%,13%
CCNNC(=O)C(O)(c1cccc(C)c1)c1cccc(C)c1,-13%,-6%,i,-14%,-44%,18%
